# JMJD2A Tudor – inhibitors of human JMJD2A Tudor domain | O75164 | Potency, µM (doses to about 114 µM), for the others: at the highest dose activity change, negative = inhibition, actives largely listed as inhibitors | AlphaScreen JMJD2A-Tudor / H3K4me3 peptide binding | hit rate 4.4% among 390,000; also: % is scaled to controls: 0 for no effect and ±100 for the full control effect; nearly all actives have a fitted effect of over 50% in size
# Target sequence (O75164 whole entry, looked up, the tested form may be a part): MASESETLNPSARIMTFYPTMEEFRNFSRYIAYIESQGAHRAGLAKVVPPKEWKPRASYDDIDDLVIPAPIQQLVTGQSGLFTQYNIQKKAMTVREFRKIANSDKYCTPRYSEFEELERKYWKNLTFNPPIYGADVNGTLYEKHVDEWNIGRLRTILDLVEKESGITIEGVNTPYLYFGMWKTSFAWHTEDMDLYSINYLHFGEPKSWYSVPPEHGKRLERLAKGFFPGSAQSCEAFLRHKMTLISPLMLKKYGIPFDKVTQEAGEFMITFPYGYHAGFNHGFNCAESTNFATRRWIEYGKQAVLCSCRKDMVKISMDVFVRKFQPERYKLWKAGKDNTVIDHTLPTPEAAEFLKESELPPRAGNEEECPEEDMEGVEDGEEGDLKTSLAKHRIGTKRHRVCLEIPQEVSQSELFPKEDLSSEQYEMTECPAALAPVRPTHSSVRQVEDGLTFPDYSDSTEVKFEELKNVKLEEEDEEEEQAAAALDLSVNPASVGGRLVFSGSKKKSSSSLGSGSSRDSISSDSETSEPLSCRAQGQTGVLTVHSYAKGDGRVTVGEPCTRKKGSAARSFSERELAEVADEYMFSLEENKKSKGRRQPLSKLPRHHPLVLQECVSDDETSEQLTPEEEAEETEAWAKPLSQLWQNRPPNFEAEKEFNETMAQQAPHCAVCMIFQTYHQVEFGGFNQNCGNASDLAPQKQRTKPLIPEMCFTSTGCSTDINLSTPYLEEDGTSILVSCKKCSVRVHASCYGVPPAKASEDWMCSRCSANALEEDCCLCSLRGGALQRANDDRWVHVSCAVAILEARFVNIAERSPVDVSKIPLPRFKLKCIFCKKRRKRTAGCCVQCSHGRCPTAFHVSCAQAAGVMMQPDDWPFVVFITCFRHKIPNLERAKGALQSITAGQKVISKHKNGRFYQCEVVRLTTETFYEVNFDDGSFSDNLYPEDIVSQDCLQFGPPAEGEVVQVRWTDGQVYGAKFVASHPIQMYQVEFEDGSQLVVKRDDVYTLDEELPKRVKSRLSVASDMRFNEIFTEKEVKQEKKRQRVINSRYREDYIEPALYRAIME
# BAZ2B block – BAZ2B (human) inhibition. Potency, µM (series often up to 114 µM), inactives show at the top dose activity change, negative = inhibition, hits mostly inhibitors. AlphaScreen BAZ2B-H3K14Ac peptide displacement. hit rate 4.4% among 360,000. AID 504333. Q9UIF8; also: % is scaled to controls: 0 for no effect and ±100 for the full control effect; nearly all actives have a fitted effect of over 60% in size
#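 AlphaScreen displacement of biotin-H3(5-23)K14Ac peptide (50 nM final) from BAZ2B (50 nM final) in PBS pH 7.4, 0.01% Tween-20; complex preformed 30 min RT, then compounds (top 110 uM) 30 min RT, beads 20 min dark.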
# PLK1 PBD block – blocks phosphopeptide binding to human PLK1 polo-box domain; Potency, µM, for inactives: max response, negative = inhibition, hits mostly inhibitors; hit rate 2.8% among 360,000; Plk1 PBD binding of FITC phosphopeptide, fluorescence polarization; P53350; also: series mostly up to about 57 µM; % is scaled to controls: 0 for no effect and ±100 for the full control effect; nearly all actives have a fitted effect of over 65% in size
# G9a block – G9a (human) methyltransferase inhibition | Q96KQ7 | G9a H3K9 monomethylation, AlphaScreen, 2 h | Potency, µM (top dose mostly 102 µM), inactives show top-dose activity, negative = inhibition, hits mostly inhibitors | hit rate 8.8% among 350,000; also: % is scaled to controls: 0 for no effect and ±100 for the full control effect; nearly all actives have a fitted effect of over 75% in size
#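 Chemiluminescent proximity detection of H3K9 monomethylation, read after 10 min bead incubation in the dark. Reaction: 20 nM G9a, 500 nM biotin-H3K9 peptide, 20 uM SAM cofactor, 2 h, room temperature, following 15 min enzyme-compound preincubation.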
# HP1b binding inh – blocks HP1-beta chromodomain binding to methylated histone tails; P83916; AlphaScreen HP1-beta / biotin-H3K9me3 peptide binding; Potency, µM (top dose mostly 114 µM), for inactives: at the top dose activity change, negative = inhibition, hits mostly inhibitors; hit rate 0.56% among 390,000; AID 540317; also: nearly all actives have a fitted effect of over 70% in size
#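 HP1-beta protein (50 nM final) preincubated 30 min at room temperature with biotinylated H3(1-18)K9me3 peptide (50 nM) in PBS pH 7.4, 0.01% Tween-20, then compound added for 30 min. AlphaScreen streptavidin donor/nickel chelate acceptor beads (10 ug/mL final), 30 min dark, luminescence read.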
# Sfp PPTase inh – inhibitors of Bacillus subtilis Sfp phosphopantetheinyl transferase; Q9F4F7; Biochemical Sfp PPTase activity, qHTS; Potency, µM, without a hit: largest response in the series, negative = inhibition, hits mostly inhibitors; hit rate 3.5% among 310,000;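 also: the enzyme is Sfp with the accession as filed and its product quenches rhodamine fluorescence; 0% = enzyme reaction without inhibitor and -100% = no enzyme wells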
#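 Fluorescence-quenching assay with 15 nM Sfp, 5 uM rhodamine-CoA and 12.5 uM BHQ-2-labelled ybbR peptide in pH 7.6 Hepes/MgCl2 buffer. Enzyme was pre-incubated with compound for 15 min at room temperature. Rate was taken from the 30-min fluorescence change (525/598 nm).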
# * = called active by the depositor; ? = inconclusive; nt = no result given; [ ] = remark or other dose. Shown are actives, neighbours in structure and some others; about 12% of the full set was active somewhere. Calls follow the shape of the dose curve; as a rule, active = well fitted curve in the direction sought with a large enough effect; inconclusive = small, poorly fitted or top-dose-only effect, or another doubt; inactive = no such curve, though single readings can be large; an effect the other way counts as inactive or inconclusive. Potency is read from the fitted curve at half-maximal effect.
SMILES,JMJD2A Tudor,BAZ2B block,PLK1 PBD block,G9a block,HP1b binding inh,Sfp PPTase inh
COC(=O)[C@@]1(Cc2ccccc2)[C@H]2C(=O)N(C)C(=O)[C@H]2[C@H]2CN=C(SCC(=O)c3ccccc3)N21,?,nt,-26.3%,nt,0.5%,nt
Cc1ccc(-n2c(Cl)c(Cl)nc(Cl)c2=O)cc1,-31.1%,?,2.67µM*,?,-36.8%,?
O=[N+]([O-])c1cccc(OCc2cn3cccnc3n2)c1,-3.8%[11.4 µM],-12.2%,26.7µM*,7.1%,?,3.2%
O=C(Nc1nc(-c2ccco2)c(-c2ccco2)s1)c1c(F)cccc1Cl,50.1µM*,39.8µM*,-24.2%,?,?,nt
Cc1onc(-c2ccccc2)c1C(=O)NC(=S)NNC(=O)c1ccccc1O,79.4µM*,35.5µM*,-18.0%,-3.7%[59 µM],-6.4%,14.1%
FC(F)(F)c1cccc(N2CCN(CC3CC4C=CC3C4)CC2)c1 (centres undefined),-28.5%,?,-26.1%,?,24.9%,-25.2%
COc1ccc(C(=O)c2oc3ccccc3c2NC(=O)COc2c(C)cc(C)cc2C)cc1,26.8%,15.5%,nt,23.2%[59 µM],95.8%,nt
Cn1c(CN2CCOCC2)nc2cc(NC(=O)COc3ccccc3)ccc21,56.2µM*,-14.1%,21.2µM*,-1.8%,-19.4%,22.4%
COc1cc2c(cc1OC)C(c1ccccc1[N+](=O)[O-])N(C(C)=O)CC2 (centres undefined),-15.8%,6.3%,-11.0%,-2.4%[0.501 µM],13.2%,44.7µM*
Cc1[nH]c2ccccc2c1/C=N/NC(=O)CNC(=O)Cc1ccccc1,-25.2%,?,-15.0%,70.8µM*,31.9%,9.5%
COC(=O)c1cc2c(n(Cc3ccccc3)c1=O)CCCC2=O,-8.2%,nt,-1.2%,nt,27.8%,nt
O=C(C#Cc1ccccc1)c1ccccc1,nt,nt,2.99µM*,nt,nt,nt
CCC(C)c1ccc(S(=O)(=O)N2CCN(S(=O)(=O)c3ccc(NC(C)=O)cc3)CC2)cc1 (centres undefined),-16.2%,-20.3%,-0.5%,10.7%,5.8%,11.1%
S=c1cnc2ccccc2[nH]1,4.47µM*,56.2µM*,11.9µM*,1µM*,?,20µM*
COc1ccc(C2c3[nH]c4ccccc4c3CCN2Cc2ccoc2)c(F)c1 (centres undefined),?,?,1.6%,44.7µM*,-11.9%,5.3%
O=C(COc1ccccc1)NCC(=O)N1CCCCCC1,-6.4%,-2.8%,-2.1%,4.4%[59 µM],35.0%,nt
Cc1cc2nn(-c3ccc(F)cc3)nc2cc1NC(=O)c1ccc(C(C)(C)C)cc1,-11.2%,-12.7%,nt,-1.7%[59 µM],25.2%,nt
O=C(CSc1nc(-c2ccccc2Cl)ns1)c1ccc(Cl)cc1,75.0%,51.0%,-4.7%,96.1%,160.7%,3.8%
CC(C)c1nc2sc(C(=O)O)c(N)c2c2c1CCCC2,-16.9%,-37.8%,?,?,12.9%,56.2µM*
O=C(COC(=O)c1ccccc1)Nc1ncc([N+](=O)[O-])s1,20µM*,nt,21.2µM*,nt,?,nt
COc1ccc(-c2ccc(-c3cc(=O)oc4cc(OC)c(OC)c(OC)c34)cc2)cc1OC,-28.8%,nt,-12.7%,9.0%[59 µM],35.6%,-14.6%
O=c1[nH]c2ccccc2nc1-c1nnnn1Cc1ccccc1,nt,nt,-5.7%,nt,nt,nt
COc1cc(/C=C/C(=O)OCC(=O)N2CCN(S(=O)(=O)c3ccc(C)cc3C)CC2)cc(Cl)c1OC,-11.6%,0.8%,4.6%,?,20.9%,nt
C[C@H](CO)N1C[C@H](C)[C@@H](CN(C)C(=O)c2ccccn2)Oc2cc(Br)ccc2S1(=O)=O,nt,nt,-14.9%,nt,nt,nt
COc1ccc(CC(=O)Nc2ccc3c(c2)OC2(CCCC2)O3)c(OC)c1,nt,nt,3.7%,nt,nt,nt
CCC1=NN2C(=N)/C(=C/c3ccc(OS(=O)(=O)c4ccc(C)cc4)c(OC)c3)C(=O)N=C2S1,-30.3%,-1.6%,15µM*,-5.6%,-16.9%,-4.5%
CCc1ccccc1NC(=O)COc1ccc(N2CC(C(N)=O)CC2=O)cc1 (centres undefined),-8.4%,5.4%,-5.6%,2.5%[59 µM],-21.4%,16.0%

# From PubChem
